The source made the active and inactive calls. The calls were made as follows: active = hit-call score of the fitted dose curve at least 0.9, where 1 is the maximum; inactive = score below 0.9.
Read-out: sulfotransferase 2A1 (SULT2A1), SULT2A1 (gene 6822)
Test: LTEA_HepaRG_SULT2A1: Life Technologies and Expression Analysis (LTEA) Assay for sulfotransferase 2A1 (SULT2A1) using HepaRG (AID 2283531)
Settings: mRNA level, 48 h; actives raise or lower the signal
Experimental: LTEA_HepaRG is a cell based, multiplexed-readout assay that uses HepaRG, a human liver cell line, with measurements taken at 48 hours after chemical dosing on a 96-well plate.LTEA_HepaRG_SULT2A1 is one of 102 assay component(s) measured in the LTEA HepaRG cell culture assay. It is a marker of NR mediated transport.Data from the assay component LTEA_HepaRG_SULT2A1 was analyzed into 1 endpoint. This assay endpoint, LTEA_HepaRG_SULT2A1, was analyzed with bidirectional fitting relative to DMSO as the negative control and baseline of activity. Using a type of inducible reporter, measures of mRNA induction for gain or loss-of-signal activity can be used to understand regulation of transcription factor activity. To generalize the intended target to other relatable targets, this assay endpoint is annotated to the transferase intended target family, where the subfamily is sulfotransferase.
A total of 1060 chemcials from the ToxCast library were tested in eight-point concentration-response experiments. Cell culture and cytotoxicity assays were conducted at Thermo Fisher Scientific's Custom Services facility (Madison, WI). A single lot of human HepaRG cells (Thermo Fisher Scientific, Frederick, MD) was used for the cell culture experiments. 96-well format collagen type I coated plates of human HepaRG cells were prepared using established methods. Briefly, cryopreserved HepaRG cells were thawed, plated at a density of approximately 100,000 cells/well in HepaRG Thaw, Plate, and General Purpose media (HPRG770, Thermo Fisher Scientific), and incubated for 48 hours. 0.5% DMSO was selected as vehicle control to balance the requisite need of DMSO in HepaRG cultures to maintain differentiation (for example, baseline metabolism, proportions of hepatocytes vs. cholangiocytes), while enabling further hepatic receptor pathway activation (for example, PXR and CAR) in response to chemical exposure. 48 hours after plating, the culture medium was replaced with HepaRG Serum-Free Incudtion Media. Cells were exposed to each test chemical in duplicate and maintained in CO2 incubators for another 48 hours. Chemical plates were thawed to room temperature and 200x concentrations of treatment groups were prepared. 8-point conentration-reponse curves were made with the highest exposure at 100 uM, followed by half-log dilutions, all in 0.5% DMSO. Each test plate contained variouse controls, induction positive controls (1mM phenobarbital), cytotoxicity positive controls ([…] aflatoxin B1), vehicle controls (0.5% DMSO), and total lysis controls (0.5% DMSO). Cell morphology images were taken using an Essen IncuCyte FLR automated microscope, with six 96-well plates imaged in about 24 minutes. Images were captured and exported and JPEG files. Spent culture media was transfered to black-well plates for the LDH assay, and remaining media was sorted at -80 C for later use. Cells were treated with RLT buffer and frozen until shipped for gene expression analysis. Total RNA was isolated from the cell suspension in 75 uL of Buffer RLT (Qiagen, Germantown, MD 20874) by Quintiles/Expression Analysis (Durham, NC) using a custom isolation procedure. Total RNA from each plate well was transferred to a preamplification plate. Fluidigm's 96.96 Dynamic ArrayTM (Fluidigm, Amsterdam, the Netherlands) technology was used for gene expression analyses by quantitative reverse transcription polymerase chain reaction (qRT-PCR, performed by Quintiles/Expression Analysis, Durham, NC)89. Standard TaqManTM Assays (Applied Biosystems/ThermoFisher Scientific, Foster City, CA) were used to assess the expression of 93 genes selected based on their selectivity and sensitivity to important hepatic receptors known to be modulated by environmental chemicals; importance in human hepatocyte functionality; and hepatotoxicity. […]

Q: `CN(C)N=O` was tested. Which outcome did it give?
A: Its outcome is “inactive”.

Q: Which AC50 does the source give for `CCN1CCC2(CC1)COc1cc3c(cc12)N(C(=O)c1ccc(-c2ccc(-c4nnc(C)o4)cc2C)cc1)CC3` here?
A: The AC50 was 75.3 µM (active).

Q: How did the AC50 turn out when `C[C@@H]1C[C@@H]([C@H](O)CC2CC(=O)NC(=O)C2)C(=O)[C@@H](C)C1` was run?
A: The AC50 was 48.9 µM (active).

Q: For `CC(=O)[O][Hg][c]1ccccc1`, which AC50 is on record?
A: Its AC50 is 17.6 µM (active).

Q: `COc1cc(-c2ccc(N)c(OC)c2)ccc1N` was tested. Which outcome did it give?
A: The outcome was “inactive”.

Q: How did the outcome turn out when `CCOP(=S)(OCC)SCSP(=S)(OCC)OCC` was run?
A: The outcome was “inactive”.

Q: With `O=[N+]([O-])c1ccc(O)c([N+](=O)[O-])c1` as the compound, how does the AC50 read?
A: The AC50 was 17.7 µM (active).

Q: How did the outcome turn out when `CC(C)(OO)c1ccccc1` was run?
A: The outcome was “inactive”.

Q: How did the AC50 turn out when `O=C(Nc1ccc2[nH]ccc2c1)c1cc2cc(F)ccc2n1Cc1cccc(F)c1` was run?
A: The AC50 was 31.8 µM (active).

Q: With `O=c1[nH]c(=O)[nH]c(=O)[nH]1` as the compound, how does the outcome read?
A: Its outcome is “inactive”.

Q: How did the outcome turn out when `CCC(C)(C)c1ccc(O)c(C(C)(C)CC)c1` was run?
A: Its outcome is “inactive”.

Q: `CCC(=O)C(CC(C)N(C)C)(c1ccccc1)c1ccccc1` (stereo not given) was tested. Which outcome did it give?
A: Its outcome is “inactive”.

Q: How did the outcome turn out when `ClC1(Cl)C2(Cl)C3(Cl)C4(Cl)C(Cl)(Cl)C5(Cl)C3(Cl)C1(Cl)C5(Cl)C24Cl` (stereo not given) was run?
A: Its outcome is “inactive”.

Q: Which AC50 does the source give for `O=C(O)C(F)(F)C(F)(F)C(F)(F)C(F)(F)C(F)(F)C(F)(F)C(F)(F)C(F)(F)C(F)(F)C(F)(F)F` here?
A: The AC50 was 47.8 µM (active).

Q: How did the outcome turn out when `CCOP(=S)(OCC)Oc1nc(Cl)c(Cl)cc1Cl` was run?
A: The outcome was “inactive”.

Q: With `C[C@]12CCC(=O)C[C@@H]1CC[C@@H]1[C@@H]2CC[C@]2(C)[C@@H](O)CC[C@@H]12` as the compound, how does the outcome read?
A: Its outcome is “inactive”.

Q: For `Cc1ccccc1N`, which outcome is on record?
A: Its outcome is “inactive”.

Q: With `O=C(O)C(Cl)(Cl)Cl` as the compound, how does the outcome read?
A: Its outcome is “inactive”.

Q: How did the outcome turn out when `CC(C)(C)c1cc(O)ccc1O` was run?
A: Its outcome is “inactive”.

Q: `Cn1sc(Cl)cc1=O` was tested. Which outcome did it give?
A: The outcome was “inactive”.

Q: For `C=CC(=O)OCCCCCC(C)C`, which outcome is on record?
A: Its outcome is “inactive”.

Q: Which outcome does the source give for `CC(C)(C)CC(C)(C)c1ccc(O)cc1` here?
A: Its outcome is “inactive”.

Q: `O=C1C2(Cl)C3(Cl)C4(Cl)C(Cl)(Cl)C5(Cl)C3(Cl)C1(Cl)C5(Cl)C24Cl` (stereo not given) was tested. Which AC50 did it give?
A: The AC50 was 93.5 µM (active).

Q: With `C=C(C)C(=O)[O][Sn]([CH2]CCC)([CH2]CCC)[CH2]CCC` as the compound, how does the AC50 read?
A: The AC50 was 76.9 µM (active).

Q: With `CCCCCCCCc1ccc(O)cc1` as the compound, how does the outcome read?
A: The outcome was “inactive”.

Q: `NC(=O)O` was tested. Which outcome did it give?
A: The outcome was “inactive”.

Q: For `Oc1cccc2cccnc12`, which outcome is on record?
A: The outcome was “inactive”.

Q: How did the outcome turn out when `ClCC(Cl)CCl` was run?
A: Its outcome is “inactive”.

Q: How did the AC50 turn out when `CC(C)(c1ccccc1)c1ccc(O)c(C(C)(C)c2ccccc2)c1` was run?
A: The AC50 was 86.3 µM (active).

Q: Which outcome does the source give for `O=C(O)C(F)(F)C(F)(F)C(F)(F)C(F)(F)C(F)(F)C(F)(F)F` here?
A: Its outcome is “inactive”.

Reference: PubChem BioAssay (EPA / NIEHS)
